In PubChem BioAssay (NCI):
About 83,000 compounds went through this panel and 20% of them were active in at least one assay; those are over-represented in the sample as a whole.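 Plates (96-well) were seeded with cells, treated with compound at one concentration, and incubated for 48 hours before percent growth was determined.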 Activity calls are given as the source filed them. The calls were made as follows: active = growth percent below 10; inactive = the rest.

test system: UACC-62 melanoma; assay: NCI-60 one-dose screen, 48 h (100 = growth as untreated, 0 = no growth, -100 = all killed); conditions: 10 µM unless noted

SMILES	growth
CC(CO)(CO)C(=O)O	103% (inactive)
O=C(O)Cc1cccc2ccccc12	110% (inactive)
O=c1[nH]c(=O)c2cc(Cl)cc(Cl)c2[nH]1	96.7% (inactive)
C=CCC(OC(C)=O)c1ccc(OC)c(OC)c1 (centres undefined)	107% (inactive)
C=CCC(OC(C)=O)c1ccc(C(C)C)cc1 (centres undefined)	105% (inactive)
COC(=O)Cc1cc(COC(C)=O)ccc1C	104% (inactive)
CCCCCCCCCCCCCCCCCC(=O)NCCNC(=O)CCCCCCCCCCCCCCCCC	104% (inactive)
CC(=O)c1cccc(N(C)S(=O)(=O)c2ccc(C)cc2)c1	96% (inactive)
N#CC1(O)CCCCC1	106% (inactive)
CC(=O)OC(C)c1cccc(C#N)c1 (centres undefined)	104% (inactive)
CCN(C(C)=O)c1ccc([N+](=O)[O-])cc1	97.5% (inactive)
CC(C)=CCC[C@@H](C)[C@H]1CC[C@@]2(C)C3=C(CC[C@]12C)[C@@]1(C)CC[C@H](O)C(C)(C)[C@@H]1CC3	101% (inactive)
CCOc1ccc(C(=O)NCC(C)C)cc1	101% (inactive)
CCOC(=O)C(C#N)=C1CCN(C)CC1	103% (inactive)
CCOC(C=O)OCC	104% (inactive)
Cc1nc(O)cc(=O)[nH]1	113% (inactive)
COC1OC(C(O)C(O)CO)C(O)C(O)C1O (centres undefined)	102% (inactive)
O=C(Nc1ccccc1)c1ccco1	104% (inactive)
NC(=O)OCCO	100% (inactive)

SMILES	growth
CC(=O)c1ccc(C)cc1	105% (inactive)
O=C(CC(CC(=O)c1ccccc1)c1ccccn1)c1ccccc1	87.2% (inactive)
ON1CCCC1	105% (inactive)
CC(=O)c1cccc(NS(=O)(=O)c2ccc(C)cc2)c1	84.4% (inactive)
CC(=O)NC(CCc1ccc(Cl)c(Cl)c1)c1cccc(O)c(=O)c1 (centres undefined)	-57.7% (active)
O=S(=O)(OCCOS(=O)(=O)c1ccccc1)c1ccccc1	95.4% (inactive)
Cc1cccc2ccccc12	103% (inactive)
O=C(OC1CCCC1)c1ccccc1Cl	99.2% (inactive)
N#CCCN1C(=O)CCC1C(=O)O (centres undefined)	105% (inactive)
CCOC(=O)C(CCC#N)(CCC#N)C(=O)OCC	103% (inactive)
Cc1ccc(OC(=O)c2ccccc2)cc1	112% (inactive)
O=C1NC(=O)C(c2ccccc2)O1 (centres undefined)	105% (inactive)
O=C(CCl)Oc1ccc([N+](=O)[O-])cc1	114% (inactive)
CCCCNC(=O)c1ccc(OCC)cc1	98.2% (inactive)
CC(CCC#N)(CCC#N)C(=O)c1ccccc1	104% (inactive)
O=[N+]([O-])c1c(Cl)ncnc1Cl	110% (inactive)
Cc1ccc(S(=O)(=O)CCCl)cc1	99.8% (inactive)
Cc1ccc(NC(=O)c2ccccc2Cl)cc1	98.6% (inactive)

test system: LOX IMVI melanoma; assay: as above; conditions: 10 µM

SMILES	growth
CC(CO)(CO)C(=O)O	97.9% (inactive)
O=C(O)Cc1cccc2ccccc12	97% (inactive)
O=c1[nH]c(=O)c2cc(Cl)cc(Cl)c2[nH]1	120% (inactive)
C=CCC(OC(C)=O)c1ccc(OC)c(OC)c1 (centres undefined)	107% (inactive)
C=CCC(OC(C)=O)c1ccc(C(C)C)cc1 (centres undefined)	104% (inactive)
COC(=O)Cc1cc(COC(C)=O)ccc1C	108% (inactive)
CCCCCCCCCCCCCCCCCC(=O)NCCNC(=O)CCCCCCCCCCCCCCCCC	61.4% (inactive)
CC(=O)c1cccc(N(C)S(=O)(=O)c2ccc(C)cc2)c1	82.3% (inactive)
N#CC1(O)CCCCC1	91.7% (inactive)
CC(=O)OC(C)c1cccc(C#N)c1 (centres undefined)	101% (inactive)
CCN(C(C)=O)c1ccc([N+](=O)[O-])cc1	98.6% (inactive)
CC(C)=CCC[C@@H](C)[C@H]1CC[C@@]2(C)C3=C(CC[C@]12C)[C@@]1(C)CC[C@H](O)C(C)(C)[C@@H]1CC3	103% (inactive)
CCOc1ccc(C(=O)NCC(C)C)cc1	97.2% (inactive)
CCOC(=O)C(C#N)=C1CCN(C)CC1	109% (inactive)
CCOC(C=O)OCC	94.1% (inactive)
Cc1nc(O)cc(=O)[nH]1	108% (inactive)
COC1OC(C(O)C(O)CO)C(O)C(O)C1O (centres undefined)	102% (inactive)
O=C(Nc1ccccc1)c1ccco1	97.6% (inactive)
NC(=O)OCCO	94.6% (inactive)

SMILES	growth
CC(=O)c1ccc(C)cc1	108% (inactive)
O=C(CC(CC(=O)c1ccccc1)c1ccccn1)c1ccccc1	94.2% (inactive)
ON1CCCC1	94.8% (inactive)
CC(=O)c1cccc(NS(=O)(=O)c2ccc(C)cc2)c1	66.5% (inactive)
CC(=O)NC(CCc1ccc(Cl)c(Cl)c1)c1cccc(O)c(=O)c1 (centres undefined)	-2.69% (active)
O=S(=O)(OCCOS(=O)(=O)c1ccccc1)c1ccccc1	91.7% (inactive)
Cc1cccc2ccccc12	99.4% (inactive)
O=C(OC1CCCC1)c1ccccc1Cl	97% (inactive)
N#CCCN1C(=O)CCC1C(=O)O (centres undefined)	120% (inactive)
CCOC(=O)C(CCC#N)(CCC#N)C(=O)OCC	111% (inactive)
Cc1ccc(OC(=O)c2ccccc2)cc1	105% (inactive)
O=C1NC(=O)C(c2ccccc2)O1 (centres undefined)	97.4% (inactive)
O=C(CCl)Oc1ccc([N+](=O)[O-])cc1	98.1% (inactive)
CCCCNC(=O)c1ccc(OCC)cc1	95.2% (inactive)
CC(CCC#N)(CCC#N)C(=O)c1ccccc1	100% (inactive)
O=[N+]([O-])c1c(Cl)ncnc1Cl	107% (inactive)
Cc1ccc(S(=O)(=O)CCCl)cc1	107% (inactive)
Cc1ccc(NC(=O)c2ccccc2Cl)cc1	101% (inactive)
